# Only some compounds are listed: those with a hit (about 21% of all), similar ones and a draw of the others.
# NS1 inh = qHTS Assay for Inhibitors of Influenza NS1 Protein Function; Potency, µM (top dose mostly 46.1 µM), inactives show top-dose activity, positive = more growth; 0.4% of 270,000 active; AID 2326, 2010; calls by dose curve; also: potency is read from the fitted curve at half-maximal effect; actives are rising curves; nearly all actives have a fitted effect of over 50% in size
#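 Read-out: OD600 growth recovery of NS1-expressing budding yeast. Cells grown overnight at 30C in -URA glucose medium, washed, resuspended and diluted 1:100 in 2% galactose assay medium, pH 6.0. Same strain lacking NS1 served as positive control.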
# Pf growth 96h = Primary qHTS for delayed death inhibitors of the malarial parasite plastid, 96 hour incubation; P. falciparum luciferase reporter growth, 96 h; Potency, µM (doses to about 28.7 µM), inactives show top-dose activity change, negative = inhibition, hits mostly inhibitors; 6.9% of 320,000 active; AID 504834, 2011; also: potency is read from the fitted curve at half-maximal effect; % is scaled to controls: 0 for no effect and ±100 for the full control effect
#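 Readout is luminescence from an integrated firefly luciferase in P. falciparum. Red cells, 2% hematocrit and 0.05% parasitemia final, were cultured with compound through two parasite generations (96 hours) at 37 C, 5% CO2.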
# Pf growth 48h = Primary qHTS for delayed death inhibitors of the malarial parasite plastid, 48 hour incubation; P. falciparum luciferase growth in erythrocytes, 48 h; Potency, µM (top dose mostly 28.7 µM), inactives show top-dose activity change, negative = inhibition, hits mostly inhibitors; 5.9% of 310,000 active; AID 504832, 2011; also: potency is read from the fitted curve at half-maximal effect; % is scaled to controls: 0 for no effect and ±100 for the full control effect
#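 Read-out is firefly luciferase luminescence from an integrated reporter in P. falciparum, so falling signal marks reduced parasite growth. Infected erythrocytes were at 2% hematocrit and 0.1% parasitemia (final) in Albumax-supplemented RPMI 1640.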
# Shiga toxin inh = A qHTS for Small Molecule Inhibitors of Shiga Toxin. 9.2% of 290,000 active. inhibition, % at 38.7 µM. AID 2315, 2010. Vero cells, Shiga toxin protein synthesis inhibition reporter; in the data active = inhibition mostly above about 28%, no sharp cut-off; inactive = mostly below about 43%; also: 0% is about no effect
# FBPA Giardia inh = qHTS Assay for Inhibitors of Fructose-1,6-bisphosphate Aldolase from Giardia Lamblia; A8B2U2; purified Giardia FBPA; Potency, µM (series often up to 59.6 µM), without a hit: at the highest dose activity, negative = inhibition, most hits filed as inhibitors; 0.71% of 290,000 active; also: potency is read from the fitted curve at half-maximal effect; % is scaled to controls: 0 for no effect and ±100 for the full control effect; nearly all actives have a fitted effect of over 55% in size
# Target sequence (A8B2U2 whole entry, looked up): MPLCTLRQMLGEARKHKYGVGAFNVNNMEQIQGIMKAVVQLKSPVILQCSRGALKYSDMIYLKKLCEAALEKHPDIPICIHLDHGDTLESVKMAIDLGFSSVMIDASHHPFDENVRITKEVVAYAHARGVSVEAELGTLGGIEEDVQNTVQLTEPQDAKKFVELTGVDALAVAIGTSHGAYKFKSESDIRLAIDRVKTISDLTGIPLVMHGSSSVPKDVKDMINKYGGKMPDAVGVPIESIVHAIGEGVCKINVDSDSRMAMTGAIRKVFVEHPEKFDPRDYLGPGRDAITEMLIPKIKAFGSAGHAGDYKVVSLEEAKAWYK
#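 Giardia FBPA (40 nM reagent) was preincubated 10 min at RT with compound (up to 57.5 uM final), then substrate plus GAPDH/TPI/NAD/arsenate coupling system with diaphorase/resazurin was added; resorufin fluorescence (525/598 nm) was read after 20 min.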
# CHX counter = Cycloheximide Counterscreen for Small Molecule Inhibitors of Shiga Toxin. max response, %. 12% of 300,000 active. cell reporter, cycloheximide protein synthesis inhibition counterscreen. AID 2314, 2010; in the data active = max response mostly above about 13%, no sharp cut-off; inactive = mostly below about 14%; also: read at 38.3 µM for the half of the compounds with a filed dose; 0% is about no effect
# Starred values were filed as active, the others as inactive; ? = inconclusive; nt = no result shown; [ ] = remark or other dose. Unless noted, calls follow the shape of the dose curve; as a rule, active = well fitted curve in the direction sought with a large enough effect; inconclusive = small, poorly fitted or top-dose-only effect, or another doubt; inactive = no such curve, though single readings can be large; an effect the other way counts as inactive or inconclusive.
SMILES,NS1 inh,Pf growth 96h,Pf growth 48h,Shiga toxin inh,FBPA Giardia inh,CHX counter
NS(=O)(=O)c1ccc(NCc2cnc3ccccc3n2)cc1,0.0%,nt,nt,nt,nt,nt
CC1(C)Oc2ccc(C(=O)N3CCCC3)cc2N(CC(=O)NCc2ccccc2)C1=O,4.4%,-6.6%,-5.3%,12.2,5.8%,-0.6
O=c1c(-c2ccc3c(c2)OCCO3)coc2cc(O)cc(O)c12,-90.7%,4.5%,91.2%,72.7*,0.3%,37.5*
CCOc1ccc(C(=O)Nc2cccc(C)n2)cc1,-9.0%,113.9%,146.3%,25.0,-11.7%,24.5*
O=C(Nc1cccnc1)Nc1cccc(F)c1,4.5%,?,6.1%,20.5,8.0%,18.2*
CC(=O)NC(Cc1ccccc1)C(=O)NC1CCN(C(=O)NC2CCCCC2)CC1 (stereo unspecified),-1.9%,7.6%,2.1%,16.8,-2.0%,-3.4
CCC1(CC)Nc2ccccc2C(=O)N1c1ccc(NC(C)=O)cc1,-6.2%,76.8%,52.7%,17.5,0.3%,11.7*
COc1ccc(Nc2nc3ccccc3n3cnnc23)cc1Cl,-4.4%,?,nt,34.0,7.6%,34.7*
COc1ccccc1CCn1c(=O)c(C)nc2cncnc21,nt,nt,nt,nt,1.0%,nt
O=S(=O)(c1cc(Cl)ccc1Cl)n1ccnc1,0.1%,26.8%,-0.2%,18.3,-16.3%,-1.1
O=C(c1cc(-c2cccc(Cl)c2)on1)N1CCN(c2ccccc2)CC1,-23.2%,16.2%,35.9%,24.3,4.3%,15.3
Cc1ccsc1CN(C(=O)c1ccc([N+](=O)[O-])cc1)C1CCS(=O)(=O)C1 (stereo unspecified),-14.0%,?,-24.2%,-7.5,nt,-0.8
Cn1nc(C(=O)NCCCN2CCCCC2)c2c1-c1ccccc1SC2,-6.7%,?,-21.2%,-11.9,8.7%,-2.1
CCn1cc(/C=C(\NC(=O)c2ccccc2F)C(=O)NCCN2CCOCC2)c2ccccc21,4.7%,?,-17.0%,-21.3,-18.1%,6.6
Cn1c2ccccc2c2nnc(SCC(=O)Nc3cccc(O)c3)nc21,4.9%,?,6.0%,23.5,1.1%,10.6*
CN(C)c1ncc2nc(-c3ccc(Cl)cc3)c(=O)n(C3CC3)c2n1,nt,nt,nt,nt,-0.6%,nt
CC(C)CNS(=O)(=O)c1ccc(CCC(=O)Nc2ccc3c(c2)OCO3)cc1,10.2%,4.15µM*,-6.6%,-5.5,0.3%,-1.0
Cn1cc(/C=C2\SC(=S)N(NC(=O)c3ccccc3)C2=O)c2ccccc21,-1.7%,-40.9%,-21.9%,-4.8,-24.4%,-1.0
CCOC(=O)C(=CNc1nc(-c2ccccc2)c(C(=O)Nc2ccc(-c3ccccc3)cc2)s1)C(=O)OCC,9.0%,14.7µM*,?,5.8,nt,-8.2
COc1ccc(C(=O)COC(=O)c2cc(S(=O)(=O)NCc3ccccc3)ccc2O)cc1,nt,0.9%,10.0%,-9.4,1.3%,2.2
CN(C)S(=O)(=O)c1ccc(NC(=O)CN2C(=O)NC3(CCCC3)C2=O)cc1,1.2%,3.0%,0.0%,-5.5,-2.9%,-7.9
CCNc1ncc2nc(CCc3ccccc3)c(=O)n(-c3ccccc3)c2n1,nt,nt,nt,nt,-10.7%,nt
Cc1ccc(NC2=C(Cl)C(=O)OC2NC(=O)c2ccccc2)cc1 (stereo unspecified),3.8%,1.04µM*,?,10.7,4.2%,-5.7
COc1ccc(/C(C)=N/OCC(=O)Nc2nc3ccccc3s2)cc1,10.5%,37.3%,31.0%,-1.7,-9.2%,12.1*
Cc1ccc2c(c1)N(C)/C(=C/c1cccc[n+]1CCO)S2,-0.6%,15.8%,1.85µM*,5.1,9.4%,-3.2
SMILES,NS1 inh,Pf growth 96h,Pf growth 48h,Shiga toxin inh,FBPA Giardia inh,CHX counter
CCn1c(O)c(N=NC(=O)CNc2ccc(C)cc2)c2ccccc21,3.2%,-17.9%,-18.8%,30.8,-6.4%,-3.5
O=C(CSc1nc2ccc(Cl)cc2[nH]1)Nc1ccc2[nH]c(=O)[nH]c2c1,nt,-15.2%,0.0%,nt,nt,nt
CC(C)c1ccc(-n2c(-c3ccccc3)c[n+]3c2CCc2ccccc2-3)cc1,nt,0.828µM*,1.04µM*,-3.9,9.0%,-1.3
CN(/N=C/c1ccccc1O)C(=S)c1ccccc1,-6.4%,173.6%,?,77.0,18.2%,24.7*
Cc1cc(=O)[nH]c(-c2ccccc2)n1,15.3%,nt,-7.1%,-20.9,-2.3%,7.4
O=c1[nH]c(=O)n(Cc2ccco2)c2c1C(C(F)(F)F)(C(F)(F)F)N=C(CCc1ccccc1)N2,4.1%,2.33µM*,?,-16.1,-1.4%,-2.4
COc1ccc(NC(=O)c2cc(C)on2)cc1,nt,?,385.3%,89.1*,-0.2%,56.2*
S=C(Nc1ccc(Cl)cc1)Nc1ccc2c(c1)OCCO2,-18.7%,76.9%,60.2%,58.5*,nt,38.6*
O=C(CSc1nc2ccccc2o1)Nc1nc2ccc(Br)cc2s1,10.3%,nt,?,92.9,18.9%,22.0
O=C(NN1C(=O)C2C(C1=O)C1C=CC2C12CC2)c1cccc(Cl)c1 (stereo unspecified),0.4%,?,0.7%,19.5,3.0%,-2.5
COc1ccc(NC(=O)NC2CCCc3ccccc32)cc1 (stereo unspecified),5.1%,12.2%,21.0%,18.7,-2.5%,15.8*
COc1ccc(NC(=O)COC(=O)COc2cccc3c2OC(C)(C)C3)cc1,nt,1.9%,-15.3%,nt,nt,nt
Cc1ccc(OCC(=O)N2N=C(c3cccnc3)CC2(O)C(F)(F)F)cc1C (stereo unspecified),4.7%,9.28µM*,?,-9.0,0.1%,-3.0
CC(=O)Nc1ccc(NCC(O)COc2ccccc2)cc1 (stereo unspecified),5.9%,?,6.3%,-18.4,-3.2%,-2.5
N/C(=N\OC(=O)c1ccc(Cl)c([N+](=O)[O-])c1)c1ccccc1,1.7%,-2.4%,-0.8%,-1.6,9.1%,-0.3
Cn1c(N/N=C\c2cccc(O)c2)cc(=O)n(C)c1=O,-4.4%,51.9%,30.3%,24.4*,?,19.2*
CC(C)NS(=O)(=O)c1cc(F)ccc1CN1C(=O)c2cccnc2C1=O,-2.3%,2.08µM*,-8.6%,3.8,9.8%,-2.6

# Source: PubChem
